Data taken from a collection of fitness landscapes (doi:10.1016/j.celrep.2020.107928).
Over roughly 81,000 sequences, “one-hybrid fitness for binding NBS DNA” has its median near -0.1; the highest 2% begin near 0.36. The list comes from a sample in which the highest values are over-represented; it also holds similar and randomly drawn sequences.

B1: Caulobacter ParB omega fusion; a variant is named by its letters at X, in order, B8GW30 (parent)
chain: MESVVVGEPGMSEGRRGLGRGLSALLGEVDAAPAQAPGEQLGGSREAPIEILQRNPDQPRRTFREEDLEDLSNSIREKGVLQPILVRPSPDTAGEYQIVAGERAWRAAQRAGLKTVPIMVRELDDLAVLEIGIIENVQRADLNVLEEALSYKVLMEKFERTQENIAQTIGKSXSHVANXMRLLXLPDEVQSYLVSGELTAXHARAIAAAADPVALAKQIIEGGLSVRETEALARKAPNLSAGKSKGGRPPRVKDTDTQALESDLSSVLGLDVSIDHRGSTGTLTITYATLEQLDDLCNRLTRGI

Variants of: B1
Assay: one-hybrid fitness for binding NBS DNA (the Noc-binding site; scaled: cognate 1, non-cognate 0); higher = stronger binding
Details: with NBS DNA site
Procedure, shortened: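 Selection: bacterial one-hybrid in E. coli USO, HIS3 reporter with the site 19 bp from the promoter, 48 hours at 37°C on M9-minus-histidine plus 0.1 mM IPTG and 5 mM 3-AT. Libraries were Caulobacter ParB with four randomised specificity codons, sequenced on Illumina before and after selection. Fitness is the rescaled log change in variant-to-wild-type read ratio, anchored to the cognate and non-cognate sites.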

| Variant | one-hybrid fitness for binding NBS DNA |
| --- | --- |
| TVTG | ≤ 0.2 |
| HFAM | ≤ 0.2 |
| DPVR | ≤ 0.2 |
| CHNI | ≤ 0.2 |
| QKMR | 0.51 |
| QMML | ≤ 0.2 |
| QKMK | ≤ 0.2 |
| QMMD | ≤ 0.2 |
| QRMR | 0.971 |
| QRMF | 0.25 |
| QPMR | ≤ 0.2 |
| QKMC | ≤ 0.2 |
| QCMR | 0.589 |
| QMMR | 0.523 |
| QIMR | 0.348 |
| QRMM | 0.334 |
| TRYK | ≤ 0.2 |
| DMET | ≤ 0.2 |
| PFSA | ≤ 0.2 |
| KETI | ≤ 0.2 |
| TMKT | ≤ 0.2 |
| FTAV | ≤ 0.2 |
| TYAQ | ≤ 0.2 |
| DFDS | ≤ 0.2 |

| Variant | one-hybrid fitness for binding NBS DNA |
| --- | --- |
| QHMD | ≤ 0.2 |
| QLMR | 0.437 |
| QLMD | ≤ 0.2 |
| QHMH | ≤ 0.2 |
| QHMR | 0.512 |
| QLMP | ≤ 0.2 |
| PNHV | ≤ 0.2 |
| LLMW | ≤ 0.2 |
| LSGP | ≤ 0.2 |
| QMTN | ≤ 0.2 |
| QVTR | 0.38 |
| QATP | ≤ 0.2 |
| QATR | 0.507 |
| QVTS | 0.257 |
| QITP | ≤ 0.2 |
| QMTR | 0.568 |
| QMTP | ≤ 0.2 |
| QVTD | ≤ 0.2 |
| QATN | ≤ 0.2 |
| QITH | ≤ 0.2 |
| QITR | 0.417 |
| AEVC | ≤ 0.2 |
| LDTD | ≤ 0.2 |
| DQQR | ≤ 0.2 |

| Variant | one-hybrid fitness for binding NBS DNA |
| --- | --- |
| PSGT | ≤ 0.2 |
| DSIE | ≤ 0.2 |
| WSFT | ≤ 0.2 |
| GPRS | ≤ 0.2 |
| PFKM | ≤ 0.2 |
| QQPY | ≤ 0.2 |
| QSTR | 0.531 |
| QKTH | 0.241 |
| QKTR | 0.646 |
| QSTD | ≤ 0.2 |
| QHTR | 0.527 |
| QTTF | ≤ 0.2 |
| QHTD | ≤ 0.2 |
| QTTQ | 0.242 |
| QTTR | 0.794 |
| QKTK | ≤ 0.2 |
| QSTP | ≤ 0.2 |
| QHTH | ≤ 0.2 |
| HRSV | ≤ 0.2 |
| ENSS | ≤ 0.2 |
| DMPS | ≤ 0.2 |
| GDPL | ≤ 0.2 |
| ACNS | ≤ 0.2 |
| TMDS | ≤ 0.2 |

| Variant | one-hybrid fitness for binding NBS DNA |
| --- | --- |
| PAFY | ≤ 0.2 |
| QPEV | ≤ 0.2 |
| IHVS | ≤ 0.2 |
| GGTE | ≤ 0.2 |
| HVRY | ≤ 0.2 |
| QLTN | ≤ 0.2 |
| QRTR | 1.01 |
| QPTR | ≤ 0.2 |
| QNTR | 0.223 |
| QCTR | 0.637 |
| NRTR | ≤ 0.2 |
| QLTR | 0.487 |
| QLTD | ≤ 0.2 |
| DRTR | ≤ 0.2 |
| PNSR | ≤ 0.2 |
| QDFN | ≤ 0.2 |
| VVTR | ≤ 0.2 |
| ASAC | ≤ 0.2 |
| AKMS | ≤ 0.2 |
| VYSF | ≤ 0.2 |
| GLYG | ≤ 0.2 |
| HCDP | ≤ 0.2 |
| RLGH | ≤ 0.2 |
| RLGR | 0.443 |

| Variant | one-hybrid fitness for binding NBS DNA |
| --- | --- |
| RLSR | 0.43 |
| RLSC | ≤ 0.2 |
| RLWR | 0.248 |
| RLNN | ≤ 0.2 |
| RLGN | ≤ 0.2 |
| RLSK | ≤ 0.2 |
| RLPR | ≤ 0.2 |
| RLDR | ≤ 0.2 |
| RLYR | 0.385 |
| RLNR | 0.526 |
| PRNP | ≤ 0.2 |
| HRFS | ≤ 0.2 |
| YKLT | ≤ 0.2 |
| CNVC | ≤ 0.2 |
| CNLW | ≤ 0.2 |
| RLRR | 0.673 |
| RLHM | ≤ 0.2 |
| RLQR | 0.43 |
| RLCR | 0.412 |
| RLLR | 0.32 |
| RLQQ | ≤ 0.2 |
| RLCS | 0.334 |
| RLHD | ≤ 0.2 |
| RLHR | 0.491 |

| Variant | one-hybrid fitness for binding NBS DNA |
| --- | --- |
| RLIR | 0.21 |
| RLCN | ≤ 0.2 |
| RLQY | ≤ 0.2 |
| HQQG | ≤ 0.2 |
| GCLR | ≤ 0.2 |
| YYLT | ≤ 0.2 |
| TQHV | ≤ 0.2 |
| RMVQ | ≤ 0.2 |
| WTKW | ≤ 0.2 |
| SRPI | ≤ 0.2 |
| QSRF | 0.265 |
| QRDF | ≤ 0.2 |
| QPRF | ≤ 0.2 |
| QRRF | 0.418 |
| QRYF | 0.227 |
| QTYF | ≤ 0.2 |
| QCRF | 0.423 |
| QTRF | 0.446 |
| QTDF | ≤ 0.2 |
| NNNK | ≤ 0.2 |
| WGNT | ≤ 0.2 |
| AIMG | ≤ 0.2 |
| NWSC | ≤ 0.2 |
| HMTV | ≤ 0.2 |

| Variant | one-hybrid fitness for binding NBS DNA |
| --- | --- |
| SYSV | ≤ 0.2 |
| RSDA | ≤ 0.2 |
| RPNA | ≤ 0.2 |
| RCNA | 0.298 |
| RRNA | 0.679 |
| RRDA | 0.463 |
| RCDA | ≤ 0.2 |
| VHDS | ≤ 0.2 |
| RQYA | ≤ 0.2 |
| PMCY | ≤ 0.2 |
| RICR | 0.369 |
| RCCR | 0.45 |
| RFCR | ≤ 0.2 |
| RICN | ≤ 0.2 |
| RSCH | ≤ 0.2 |
| RHCP | ≤ 0.2 |
| RSCR | 0.38 |
| RHCR | 0.37 |
| RPCR | ≤ 0.2 |
| RHCH | ≤ 0.2 |
| RICH | ≤ 0.2 |
| RSCN | ≤ 0.2 |
| TYVA | ≤ 0.2 |
| SMNL | ≤ 0.2 |

| Variant | one-hybrid fitness for binding NBS DNA |
| --- | --- |
| VKSS | ≤ 0.2 |
| NEES | ≤ 0.2 |
| WCYR | ≤ 0.2 |
| AMGT | ≤ 0.2 |
| RKCH | ≤ 0.2 |
| RKCD | ≤ 0.2 |
| RKCR | 0.552 |
| SQRN | ≤ 0.2 |
| VTPF | ≤ 0.2 |
| LTHI | ≤ 0.2 |
| PWLV | ≤ 0.2 |
| QQDY | ≤ 0.2 |
| QQVC | ≤ 0.2 |
| QQYC | ≤ 0.2 |
| QQVY | ≤ 0.2 |
| QQKY | 0.63 |
| QQKC | 0.449 |
| QQFC | ≤ 0.2 |
| QQNC | 0.265 |
| QQRC | 0.455 |
| QQFG | ≤ 0.2 |
| QQVG | ≤ 0.2 |
| QQKG | 0.437 |
| RRWI | 0.2 |

| Variant | one-hybrid fitness for binding NBS DNA |
| --- | --- |
| GLIT | ≤ 0.2 |
| LTTA | ≤ 0.2 |
| AREP | ≤ 0.2 |
| GRTD | ≤ 0.2 |
| PMHT | ≤ 0.2 |
| PPTR | ≤ 0.2 |
| KSNL | ≤ 0.2 |
| THKH | ≤ 0.2 |
| WPSG | ≤ 0.2 |
| GFYT | ≤ 0.2 |
| QQYY | ≤ 0.2 |
| QQKN | 0.464 |
| QQVS | 0.33 |
| QQFY | ≤ 0.2 |
| QQFM | ≤ 0.2 |
| QQKS | 0.714 |
| QQYM | ≤ 0.2 |
| QQRM | 0.459 |
| NQKS | ≤ 0.2 |
| QQRY | 0.597 |
| TWEG | ≤ 0.2 |
| PTGW | ≤ 0.2 |
| RYQK | ≤ 0.2 |
| KVTF | ≤ 0.2 |

| Variant | one-hybrid fitness for binding NBS DNA |
| --- | --- |
| WKWG | ≤ 0.2 |
| DWIC | ≤ 0.2 |
| LTTQ | ≤ 0.2 |
| SPPV | ≤ 0.2 |
| QQRG | 0.407 |
| QQAK | ≤ 0.2 |
| QQDG | ≤ 0.2 |
| QQDM | ≤ 0.2 |
| QQKK | 0.506 |
| QQYK | ≤ 0.2 |
| QQDK | ≤ 0.2 |
| QQYG | ≤ 0.2 |
| QQRK | 0.499 |
| QQVM | ≤ 0.2 |
| QQKM | 0.476 |
| QQPK | ≤ 0.2 |
| ASHP | ≤ 0.2 |
| HWMG | ≤ 0.2 |
| ITPE | ≤ 0.2 |
| GQNS | ≤ 0.2 |
| TPEF | ≤ 0.2 |
| IIVG | ≤ 0.2 |
| NNMC | ≤ 0.2 |
| QQKD | 0.345 |

| Variant | one-hybrid fitness for binding NBS DNA |
| --- | --- |
| QQKP | 0.336 |
| QQKH | 0.657 |
| SQHR | ≤ 0.2 |
| QSRI | 0.338 |
| IDCI | ≤ 0.2 |
| QREI | ≤ 0.2 |
| QCRI | 0.407 |
| QPRI | ≤ 0.2 |
| QSGI | ≤ 0.2 |
| QRRI | 0.43 |
| QCGI | ≤ 0.2 |
| QRYI | 0.254 |
| QRGI | 0.37 |
| IDNI | 0.591 |
| IDPI | ≤ 0.2 |
| PDRM | ≤ 0.2 |
| MWKT | ≤ 0.2 |
| DTEY | ≤ 0.2 |
| DDNC | ≤ 0.2 |
| PMEV | ≤ 0.2 |
| FFGC | ≤ 0.2 |
| MTER | ≤ 0.2 |
| QTYI | ≤ 0.2 |
| QTRI | 0.478 |

| Variant | one-hybrid fitness for binding NBS DNA |
| --- | --- |
| QRDI | ≤ 0.2 |
| QCNI | ≤ 0.2 |
| QTDI | ≤ 0.2 |
| QRNI | 0.403 |
| HLFS | ≤ 0.2 |
| RRGN | 0.324 |
| RRGH | 0.44 |
| RRGP | ≤ 0.2 |
| RRGS | 0.55 |
| RRGM | 0.237 |
| RRGD | ≤ 0.2 |
| PPPL | ≤ 0.2 |
| GQQS | ≤ 0.2 |
| RDPN | ≤ 0.2 |
| DGTL | ≤ 0.2 |
| SCPT | ≤ 0.2 |
| RTKG | 0.223 |
| RTKM | 0.303 |
| RTVR | 0.416 |
| RTKR | 0.866 |
| WTEY | ≤ 0.2 |
| YTWG | ≤ 0.2 |
| PYNR | ≤ 0.2 |
| QMQH | ≤ 0.2 |

| Variant | one-hybrid fitness for binding NBS DNA |
| --- | --- |
| QMQS | 0.394 |
| QHIS | 0.258 |
| QMQP | ≤ 0.2 |
| QPQS | ≤ 0.2 |
| QCQS | 0.448 |
| QSQS | 0.36 |
| QHQN | ≤ 0.2 |
| QHQS | 0.394 |
| CTNW | ≤ 0.2 |
| LAHD | ≤ 0.2 |
| LHIV | ≤ 0.2 |
| RPMT | ≤ 0.2 |
| RRMT | 0.776 |
| RCMT | 0.492 |
| RTMK | ≤ 0.2 |
| RTMG | ≤ 0.2 |
| RKMT | 0.587 |
| RFMT | ≤ 0.2 |
| RRMY | 0.338 |
| RSMT | 0.305 |
| RRMM | 0.221 |
| RTMT | 0.491 |
| RKMM | ≤ 0.2 |
